Source: PubChem (National Center for Advancing Translational Sciences (NCATS))
HT1080-NT tox – kills 2HG-producing HT-1080-NT fibrosarcoma cells; HT-1080-NT fibrosarcoma viability, CellTiter-Glo ATP luminescence, 48 h; Potency, µM (doses to about 46.1 µM), for the others: at the highest dose activity, negative = less viability, most hits filed as cytotoxic; actives 1.6% (n = 360,000); AID 686970;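 further: NT is the 2HG producing partner of a matched IDH1 knockdown line; potency means the concentration at half of the fitted maximal effect; 0% = DMSO-treated cells and -100% = media-only wells without cells; nearly all actives have a fitted effect of over 55% in size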
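HT-1080-NT; 750 cells/well; 5% FBS RPMI; 48 h compound, 37 degrees C; CellTiter-Glo luminescence; curve fitting and curve-class assignment.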
HT1080 IDH1KD tx – kills HT-1080 cells with IDH1 knockdown. Potency, µM (titrated, usually from 46.1 µM), without a hit: at the highest dose activity, negative = toxicity, usual class: cytotoxic. HT-1080 IDH1 knockdown viability, ATP luminescence, 48 h. actives 2% (n = 360,000). AID 686971;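 further: potency means the concentration at half of the fitted maximal effect; 0% = DMSO wells and -100% = cell-free medium wells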
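IDH1KD HT-1080 cells, 750/well, RPMI + 5% FBS; compound pinned after 2 h settling; 48 h, 37 °C; CellTiter-Glo luminescence; % activity normalised to DMSO and no-cell wells; curves fitted, classed by r2 and efficacy.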
KB-V1 cytotox – kills drug-selected multidrug resistant KB-V1 cells; KB-V1 MDR cells viability, CellTiter-Glo, 72 h; Potency, µM (top dose mostly 46.1 µM), hits mostly cytotoxic; actives 3.4% (n = 400,000); further: potency means the concentration at half of the fitted maximal effect; nearly all actives have a fitted effect of over 60% in size
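KB-V1 cells (P-gp-expressing MDR subline of KB-3-1) in phenol-red-free DMEM with 10% FBS were exposed to library compounds over a concentration series for 72 h at 37 degrees C. Viability read by CellTiter-Glo luminescence; concentration-effect curves fitted after normalization.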
IL1B secr inh – inflammasome signaling inhibition, IL-1 beta readout; THP-1 LPS/ATP IL-1B secretion, AlphaLISA, 16 h; active compounds read low; activity change, % at 57.5 µM; actives 4.7% (n = 360,000); in the data active means activity change below about -50%; inconclusive means mostly about -30% to -49%
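THP-1 cells pretreated 1 hr with compounds (up to 57.5 uM final), then stimulated with LPS (250 ng/mL final) plus ATP (1.25 mM final); secreted IL-1B measured by AlphaLISA after 16 hr, decreased signal indicating inhibition.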
KB-3-1 cytotox – kills parental KB-3-1 adenocarcinoma cells | KB-3-1 viability, CellTiter-Glo ATP luminescence, 72 h | actives 1.4% (n = 400,000) | Potency, µM (highest dose often 46.1 µM), usual class: cytotoxic; further: potency means the concentration at half of the fitted maximal effect; nearly all actives have a fitted effect of over 60% in size
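KB-3-1 parental drug-naive adenocarcinoma cells in DMEM/10% FBS, incubated 72 h at 37 C with pin-transferred compounds across a concentration series. Viability by CellTiter-Glo luminescence; concentration-response curves fitted after normalization.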
An asterisk follows results filed as active; i = inactive; ? = inconclusive; / = not tested or not shown. An excerpt weighted towards active compounds, which were near 8.8% of everything screened. Unless noted, the call rests on the fitted dose curve; in most records, active means well fitted curve in the direction sought with a large enough effect; inconclusive means small, poorly fitted or top-dose-only effect, or another doubt; inactive means no such curve, though single readings can be large; an effect the other way counts as inactive or inconclusive. Unless noted, on the % scale 0 is the no-effect control and ±100 the full control effect.

SMILES | HT1080-NT tox | HT1080 IDH1KD tx | KB-V1 cytotox | IL1B secr inh | KB-3-1 cytotox
COc1ccc(C(=O)NCC(=O)OCCOc2ccc(Cl)cc2)cc1OC | -3% | 1% | / | -56* | /
COc1cc(NC(=S)N2CCN(c3ccccn3)CC2)c(OC)cc1Cl | 0% | -3% | 18µM* | -4 | i
CC(C)Cn1c(N2CCN(CC(=O)Nc3ccc(Cl)cc3)CC2)nc2ccccc21 | -7% | -23% | i | -85* | i
Cc1cc(OCCn2cc(C(=O)c3ccco3)c3ccccc32)ccc1Cl | / | / | i | / | i
Cc1c(/C=N/NC(=O)CNc2ccccc2)c2ccccn2c1C(=O)c1ccc(Cl)cc1 | -2% | -11% | 2.3µM* | ? | i
CCOC(=O)c1[nH]c2ccccc2c1NC(=O)c1ccccc1OC | / | / | i | / | i
CC(C)=CCC[C@H](C)C[C@@H]1Cc2[nH][nH]c(=O)c2[C@@H](c2ccc(F)cc2)O1 | -30% | -28% | i | -17 | i
COc1cc2c(cc1OC)C(COc1ccc([N+](=O)[O-])cc1)NCC2 (configuration not stated) | -23% | 0% | i | 0 | i
COc1ccccc1OC(C)C(=O)N1CCC(c2nc3ccccc3s2)CC1 (configuration not stated) | / | / | ? | / | 15µM*
CN(C)c1ccc(/C=C/C(=O)c2cccnc2)cc1 | -5% | 15% | i | ? | ?
Cc1cc(Br)ccc1NC(=O)CN(C)C(=O)c1cc([N+](=O)[O-])ccc1N1CCOCC1 | -5% | -3% | ? | -59* | i
Cn1c2c(c(=O)n(C)c1=O)CS(=O)c1ccccc1N2 (configuration not stated) | 4% | 6% | i | 33 | i
C=CCn1c(SCc2ccc(C(=O)Nc3ccccc3)cc2)nnc1-c1ccccc1 | 0% | -2% | 2.6µM* | -2 | i
Cc1c2cnn(CC(=O)NCCCN3CC(C)CC(C)C3)c(=O)c2c(C)n1Cc1ccccc1Cl (configuration not stated) | ? | ? | i | -58* | i
COc1cc2c3nnc(-c4ccc(F)cc4)c-3cn(Cc3ccccc3)c2cc1OC | -4% | ? | i | -95* | ?
Clc1ccc(OCCCCCN2CCCC2)c(Br)c1 | ? | ? | ? | ? | i
Cc1ccc(/C=C/C(=O)c2ccc(C)cc2)cc1 | 9% | 7% | i | ? | i
Cc1ccc(Cc2c(-c3cccc(Cl)c3)nc3c(C)cc(Br)cn23)cc1 | 4% | 1% | i | 0 | i
CCOc1ccc(-n2c(=O)c3sc4ccccc4c3n(Cc3cccc(C)c3)c2=O)cc1 | / | / | i | / | i
Cc1cc(C)c(NC(=O)CN(C)S(=O)(=O)c2ccc3c(c2)CCC(=O)N3)c(C)c1 | / | / | i | / | i
COc1ccc(-c2sc3ccccc3c2-c2ccc(OCCN(C)C)cc2)cc1 | 23µM* | ? | ? | -27 | ?
COc1ccc(-c2c(C#N)c(SCC(=O)c3cc4ccccc4oc3=O)nc(C)c2C(=O)Nc2ccccc2)cc1 | 2% | -2% | ? | 26 | 18µM*
Nc1[nH]n2c(=O)cc(-c3ccccc3)nc2c1N=Nc1ccc(S(N)(=O)=O)cc1 | -4% | -10% | i | -7 | i
N#CCc1ccc(NC(=O)Nc2cccc(Cl)c2)cc1 | -2% | 2% | 15µM* | -30 | ?
COc1cccc(OCCn2cc(C(=O)c3ccco3)c3ccccc32)c1 | -25% | ? | 21µM* | -21 | i
SMILES | HT1080-NT tox | HT1080 IDH1KD tx | KB-V1 cytotox | IL1B secr inh | KB-3-1 cytotox
CN1C(=S)SC(C)(C)C1N(O)C(=O)Nc1ccc(Cl)cc1 (configuration not stated) | -2% | 8% | i | -22 | i
Cn1c(=O)c([N+](=O)[O-])c(NCc2ccccc2Cl)c2ccccc21 | -9% | -13% | i | -79* | i
COc1ccc(C2=NN(C(=O)CSc3nc4ccccc4s3)C(c3ccc(F)cc3)C2)cc1 (configuration not stated) | -6% | -5% | 12µM* | -6 | ?
O=C(COC(=O)CNS(=O)(=O)c1ccc(Br)cc1Cl)NC1CCCC1 | -4% | -6% | i | ? | i
O=C(Nc1ccc(N2CCCCC2)cc1)c1ccc([N+](=O)[O-])o1 | 4.6µM* | 2.3µM* | ? | -99* | ?
CC(NC(=O)c1cc2sccc2n1C)c1ccc2c(c1)OCCO2 (configuration not stated) | -1% | -11% | 21µM* | 4 | ?
Cc1ccc(C(=O)Nc2ccccc2Oc2ccccc2)cc1[N+](=O)[O-] | -17% | -1% | ? | -15 | i
Cc1ccc(C(=O)N/C(=C/c2ccc(-c3cc(C(F)(F)F)ccc3Cl)o2)C(=O)NCc2cccnc2)cc1 | -17% | -21% | 9.2µM* | ? | ?
Cc1ccnc(NC(=O)C2CCN(S(=O)(=O)c3cccc4nonc34)CC2)c1 | 12% | 5% | ? | -51* | i
Cc1cc(-c2ccccc2)nc(N/N=C/c2ccccc2)n1 | 0% | -7% | i | -7 | i
O=C(COC(=O)c1cc(S(=O)(=O)N2CCCC2)ccc1O)Nc1ccc(SC(F)F)cc1 | 5% | 5% | ? | -5 | i
CCOC(=O)Cn1c(=O)oc2cc(S(=O)(=O)N(C)c3ccc(OC)cc3)ccc21 | -6% | 6% | i | -57* | i
O=[N+]([O-])c1ccc(N2CCN(C(=S)Nc3ccccc3)CC2)cc1 | 0% | -6% | i | 10 | i
COc1ccccc1CCNC(=O)c1ccc(NC(=O)CC2SC(N3CCCCC3)=NC2=O)cc1 (configuration not stated) | -6% | 0% | i | -5 | i
C=CC[n+]1c(-c2ccc(C)cc2)csc1Nc1ccc(NC(C)=O)cc1 | -17% | ? | ? | -21 | ?
CCOc1ccc(C(=O)N(CN2CCCC2=O)c2ccc(C)cc2)cc1 | -4% | -1% | 4.6µM* | 9 | i
C=C(C)COc1ccc2c(c1)CCC1C2CCC2(C)C(=O)C(=NO)CC12 (configuration not stated) | 0% | ? | ? | -99* | ?
Oc1cccc(-c2sc3ccccc3c2-c2ccc(OCCN3CCCCC3)cc2)c1 | 21µM* | 12µM* | i | 0 | ?
C=CCn1cc(C(=O)NCCOC)c(=O)c2cc(S(=O)(=O)N(CC)CC)ccc21 | 1% | -1% | i | 1 | i
CCn1c(CNc2ccc(Cl)cc2)nnc1SCC#N | 11% | 10% | i | 19 | i
CCN(CC)S(=O)(=O)c1cc(NC(=O)C(C)OC(=O)c2[nH]c(C)c(C(C)=O)c2C)ccc1C (configuration not stated) | -4% | -9% | 21µM* | 17 | ?
CC(=O)Nc1ccc(S(=O)(=O)N2CCC(C(=O)c3ccc(Cl)cc3)CC2)cc1 | -17% | -20% | i | -51* | i
CCCCN1C(=O)NC2NC(=O)NC21 (configuration not stated) | 7% | 8% | ? | -92* | i
COc1ccc(-c2cc(C(=O)N(C)Cc3ccccc3F)c3ccccc3n2)cc1OC | -13% | -19% | 16µM* | ? | i
